For 24 compounds, growth results are on record in PubChem BioAssay (NCI).

Test systems include HCT-15 colon; HT29 colon; SNB-19 CNS; U251 CNS; PC-3 prostate; SK-MEL-5 melanoma; UACC-62 melanoma; SK-MEL-28 melanoma; LOX IMVI melanoma.
What all share (test): NCI-60 one-dose screen, 48 h (100 = growth as untreated, 0 = no growth, -100 = all killed)
Common to all, as to settings: 10 µM unless noted

The panel holds about 83,000 compounds, 20% with a hit somewhere; the sample as a whole holds those more often.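 Each cell line was grown in a 96-well plate and treated with one concentration of compound for 48 hours. Values below 10 were considered active.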 Unmarked numbers belong to inactive results. The source made the active and inactive calls.

In the case of `CC(=O)Oc1ccccc1C(=O)/C=C/c1cccc([N+](=O)[O-])c1`, the growth with HCT-15 colon was 54.9%; with HT29 colon, 48.8%; in the assay with SNB-19 CNS it was 81.1%; in the assay on U251 CNS it was 54.3%; in the assay with PC-3 prostate, 71.1%; in the assay on SK-MEL-5 melanoma it was 89.3%. Also, the growth is 85.7% with UACC-62 melanoma and 95.6% in the assay with SK-MEL-28 melanoma.
For the compound `CN1CCN(c2ccc3nc(-c4[nH]ncc4Nc4ncnc5c4OCCCN5)[nH]c3c2)CC1`, the growth with HCT-15 colon was -64.7% (active); with HT29 colon, -24.6% (active); in the assay on SNB-19 CNS, -46% (active); with U251 CNS it was -55.7% (active); with PC-3 prostate, -58.5% (active); in the assay with SK-MEL-5 melanoma, -93.4% (active). In addition, the growth is -74.9% (active) with UACC-62 melanoma and -73.1% (active) with SK-MEL-28 melanoma.
Consider `O=C1C=Cc2ncccc2C1=O`, for which the growth in the assay with HCT-15 colon was 80.3%; in the assay with HT29 colon, 108%; with SNB-19 CNS it was 85.2%; in the assay on U251 CNS it was 42.2%; with PC-3 prostate, 88.5%; with SK-MEL-5 melanoma, 92.9%. For the same compound, the growth is 90.7% in the assay with UACC-62 melanoma and 121% in the assay on SK-MEL-28 melanoma.
Regarding `C=C1CC[C@@H](C(=O)OC)Cc2nc(C)ccc21`, the growth in the assay with HCT-15 colon is 102%; with HT29 colon, 104%; with SNB-19 CNS, 97.1%; with U251 CNS, 103%; in the assay with PC-3 prostate it was 98.4%; with SK-MEL-5 melanoma it was 101%. For the same compound, the results for the growth with UACC-62 melanoma and with SK-MEL-28 melanoma were 96.9% and 107%, respectively.
On to `COc1cc2c(cc1-c1c(C)noc1C)ncc1nc(C3CCCCC3)n([C@@H](C)COC(F)F)c12`, for which the growth is 20.9% in the assay with HCT-15 colon; 13.5% in the assay with HT29 colon; 45.6% with SNB-19 CNS; 47.1% in the assay on U251 CNS; 30.3% with PC-3 prostate; 21.9% in the assay with UACC-62 melanoma. For the same compound, the figures for the growth in the assay with LOX IMVI melanoma and in the assay on SK-MEL-28 melanoma were 12.5% and 45.8%, respectively.
Turning to `Cn1cc(-c2nc(-c3c[nH]c4ncccc34)cs2)c2ccccc21`, the growth is 64.3% with HCT-15 colon; 88.2% in the assay with HT29 colon; 92.8% in the assay with SNB-19 CNS; 96.6% in the assay on U251 CNS; 80.6% in the assay on PC-3 prostate; 94.2% in the assay with SK-MEL-5 melanoma. Besides, the growth with UACC-62 melanoma was 84.6%; with SK-MEL-28 melanoma it was 105%.
As for `Nc1nc(N)c2nc3c(nc2n1)CCCCCCCCCC3`, the growth in the assay on HCT-15 colon was 33.6%; with HT29 colon, 35.6%; with SNB-19 CNS it was 50.8%; in the assay on PC-3 prostate, 39.2%; in the assay with SK-MEL-5 melanoma, 35%; with UACC-62 melanoma, 43.9%. The growth in the assay with LOX IMVI melanoma is 30.8%; in the assay on SK-MEL-28 melanoma, 90.4%.
Regarding `NCCn1cc(-c2nc(-c3c[nH]c4ncccc34)cs2)c2cc(F)ccc21`, the growth in the assay on HCT-15 colon is 58.9%; in the assay on HT29 colon, 67.2%; in the assay with SNB-19 CNS, 86.1%; in the assay with U251 CNS, 84.1%; in the assay on PC-3 prostate, 58.5%; in the assay on SK-MEL-5 melanoma, 80%. Moreover, the growth is 81.7% in the assay with LOX IMVI melanoma and 101% in the assay on SK-MEL-28 melanoma.
Regarding `COc1cc(-c2cc3ncccc3c3nc(OCCN(C)C)c4cccnc4c23)cc(OC)c1OC`, the growth with HCT-15 colon is 23.1%; in the assay on HT29 colon, 9.99% (active); in the assay on SNB-19 CNS it was 15%; in the assay on U251 CNS, 11.8%; with PC-3 prostate it was 16.2%; with SK-MEL-5 melanoma, -7.91% (active). The growth with LOX IMVI melanoma was -43.5% (active); with SK-MEL-28 melanoma it was 31.6%.
Turning to `Fc1ccc2[nH]cc(-c3nc(-c4c[nH]c5ncccc45)cs3)c2c1`, the growth in the assay on HCT-15 colon is 20.3%; in the assay on HT29 colon it was 21.7%; with SNB-19 CNS, 63.8%; in the assay with U251 CNS, 43.6%; in the assay with PC-3 prostate, 43.8%; in the assay on SK-MEL-5 melanoma, 52.8%. For the same compound, the growth was 48.5% in the assay with UACC-62 melanoma and 89% in the assay on SK-MEL-28 melanoma.
With `N#C/C(=C\c1ccc(-c2ccc(Cl)cc2)o1)c1nc(-c2ccco2)cs1`, the growth in the assay with HCT-15 colon was 86.3%; in the assay with HT29 colon it was 102%; in the assay on SNB-19 CNS, 93.4%; in the assay on U251 CNS, 96.9%; in the assay with PC-3 prostate it was 92.8%; with SK-MEL-5 melanoma, 91.1%. Further, the growth is 79.7% with UACC-62 melanoma and 97.5% in the assay on SK-MEL-28 melanoma.
With `Cc1ccc(S(=O)(=O)Nc2ccc(-c3cc(-c4cccc(F)c4)c(C#N)c(=O)[nH]3)cc2)cc1`, the growth with HCT-15 colon is 58.2%; with HT29 colon it was 54.6%; in the assay on SNB-19 CNS it was 84.3%; in the assay on U251 CNS, 71%; in the assay with PC-3 prostate, 68.8%; with SK-MEL-5 melanoma, 82%. Also, the growth is 60.3% with UACC-62 melanoma and 97.4% with SK-MEL-28 melanoma.
On to `O=C(O)c1cccc2c1C(=O)N(c1ccc3c(c1)Cc1ccccc1-3)C2=O`, for which the growth with HCT-15 colon was 108%; with HT29 colon it was 99.9%; with SNB-19 CNS, 111%; in the assay on U251 CNS, 111%; with PC-3 prostate it was 97.6%; with SK-MEL-5 melanoma, 110%. In addition, the results for the growth in the assay on UACC-62 melanoma and in the assay with SK-MEL-28 melanoma were 112% and 110%, respectively.
Turning to `Cc1oc(-c2ccccc2Cl)cc1C(=O)Nc1ccc(S(N)(=O)=O)cc1`, the growth in the assay on HCT-15 colon is 103%; in the assay on HT29 colon, 108%; with SNB-19 CNS, 99.1%; with U251 CNS, 94.9%; with PC-3 prostate, 107%; in the assay with SK-MEL-5 melanoma, 97.3%. The growth is 95.8% in the assay on UACC-62 melanoma and 101% with SK-MEL-28 melanoma.
For `CC(=O)O[C@H]1CC[C@@]2(C)[C@@H](CC[C@@H]3[C@@H]2CC(=O)[C@@]2(C)[C@H]3C[C@@H](C3CCCC3=O)[C@@H]2C(C)=O)C1` (some centres not stated), the growth with HCT-15 colon is 106%; in the assay with HT29 colon, 95.6%; in the assay on SNB-19 CNS, 94.2%; with U251 CNS, 102%; in the assay with PC-3 prostate, 93.1%; in the assay on SK-MEL-5 melanoma it was 108%. Also, the growth with UACC-62 melanoma is 91.6%; in the assay on SK-MEL-28 melanoma it was 113%.
Turning to `Nc1nc2c(c(=O)[nH]1)C(c1ccc3c(c1)OCO3)C=C(C(=O)O)N2` (configuration not stated), the growth in the assay with HCT-15 colon is 111%; in the assay on HT29 colon, 108%; with SNB-19 CNS, 104%; in the assay with U251 CNS, 101%; in the assay on PC-3 prostate, 113%; in the assay on SK-MEL-5 melanoma it was 102%. Besides, the growth in the assay with UACC-62 melanoma was 116%; in the assay with SK-MEL-28 melanoma, 96.2%.
For `N#CC1c2ccccc2-c2ccccc2N1C(=O)c1ccccc1` (configuration not stated), the growth was 12.4% in the assay on HCT-15 colon; 12.3% with HT29 colon; 53.6% with SNB-19 CNS; 18.4% in the assay on U251 CNS; 26.6% in the assay with PC-3 prostate; 22.3% with UACC-62 melanoma. The growth in the assay on LOX IMVI melanoma was 29.9%; in the assay on SK-MEL-28 melanoma it was 58.3%.
As for `CC1=NN(c2ccc(S(=O)(=O)O)cc2Cl)C(=O)C1`, the growth in the assay with HCT-15 colon was 112%; in the assay with HT29 colon it was 109%; in the assay on SNB-19 CNS it was 96.2%; in the assay with U251 CNS, 107%; in the assay with PC-3 prostate, 103%; in the assay with UACC-62 melanoma, 103%. The growth in the assay on LOX IMVI melanoma is 104%; in the assay with SK-MEL-28 melanoma, 122%.
As for `O=C(Nc1ccc(/C=C2\SC(=O)N(Cc3ccc(OC(F)(F)F)cc3)C2=O)cc1)c1ccc(Cl)c([N+](=O)[O-])c1`, the growth in the assay on HCT-15 colon was 72.5%; in the assay on HT29 colon, 11.3%; in the assay with SNB-19 CNS, 36.8%; in the assay with U251 CNS, -18.8% (active); with PC-3 prostate it was 9.15% (active); in the assay with UACC-62 melanoma, 94.4%. The values for the growth with LOX IMVI melanoma and in the assay on SK-MEL-28 melanoma were 73.1% and 95.5%, respectively.
For the compound `Cn1cc(-c2nc(-c3c[nH]c4ncccc34)cs2)c2cc(F)ccc21`, the growth with HCT-15 colon is 19.6%; with HT29 colon, 19.6%; in the assay on SNB-19 CNS, 53.3%; with U251 CNS, 36.7%; in the assay with PC-3 prostate, 33.6%; in the assay with SK-MEL-5 melanoma, 51.4%. The growth with UACC-62 melanoma was 47.6%; with SK-MEL-28 melanoma it was 60.5%.
With `Cc1ccsc1-c1ccc2c(c1)COC2(CCCN(C)C)c1ccc(F)cc1` (configuration not stated), the growth was 29% in the assay on HCT-15 colon; 17% in the assay on HT29 colon; 67.9% in the assay on SNB-19 CNS; 21% in the assay on U251 CNS; 45.6% in the assay on PC-3 prostate; 0.45% (active) with SK-MEL-5 melanoma. Further, the figures for the growth with UACC-62 melanoma and in the assay on SK-MEL-28 melanoma were 44.9% and 42.5%, respectively.
As for `N#C/C(=C\c1ccc(-c2ccc(Br)cc2)o1)c1nc(-c2ccco2)cs1`, the growth was 80.1% in the assay on HCT-15 colon; 99.5% with HT29 colon; 92.7% with SNB-19 CNS; 93.9% in the assay with U251 CNS; 91.5% in the assay with PC-3 prostate; 85% in the assay on SK-MEL-5 melanoma. Also, the values for the growth with UACC-62 melanoma and in the assay on SK-MEL-28 melanoma were 81% and 100%, respectively.
In the case of `NC1(N)C=CC2=C(C=C1)C1(N)C3=C(C=CC(N)(N)C=C3)N2C2(N)C3=C(C=CC(N)(N)C=C3)N1C1=C2C=CC(N)(N)C=C1`, the growth is 94.7% with HCT-15 colon; 94.4% with HT29 colon; 101% in the assay with SNB-19 CNS; 83.3% with U251 CNS; 72.2% with PC-3 prostate; 75% in the assay on SK-MEL-5 melanoma. Besides, the growth in the assay on UACC-62 melanoma is 81.5%; in the assay with SK-MEL-28 melanoma, 99.1%.
For the compound `Cc1nn(-c2ccc(Br)cc2)c2nc3[nH]c(=O)[nH]c(=O)c3nc12`, the growth with HCT-15 colon is 104%; with HT29 colon it was 101%; in the assay with SNB-19 CNS it was 104%; with U251 CNS it was 101%; in the assay with PC-3 prostate, 111%; with SK-MEL-5 melanoma it was 100%. The growth in the assay with UACC-62 melanoma was 102%; in the assay with SK-MEL-28 melanoma, 91.2%.
